Reference: PubChem BioAssay (NCI)
Compounds without any hit were thinned out: in the full panel of roughly 83,000, 20% have a hit.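 Step 1: grow cells in 96-well plates. Step 2: add test compound at a single concentration. Step 3: incubate 48 h. Step 4: record percent growth.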

Columns and labels:
Assay in all cases: NCI-60 one-dose screen, 48 h (100 = growth as untreated, 0 = no growth, -100 = all killed)
Details in all cases: 10 µM unless noted; active = growth percent below 10; inactive = the rest
[1] = system: NCI-H23 lung
[2] = system: NCI-H226 lung
[3] = system: NCI-H322M lung
[4] = system: HOP-62 NSCLC
[5] = system: NCI-H460 lung
[6] = system: HOP-92 NSCLC
[7] = system: NCI-H522 lung
[8] = system: A549/ATCC NSCLC
[9] = system: 786-0 renal
[10] = system: COLO 205 colon
[11] = system: DU-145 prostate
[12] = system: K-562 leukemia
[13] = system: MALME-3M melanoma
[14] = system: MDA-MB-231 breast
[15] = system: RXF 393 renal
[16] = system: SF-268 CNS
[17] = system: SF-295 CNS
[18] = system: SF-539 CNS
[19] = system: UACC-257 melanoma
[20] = system: M14 melanoma

Measured: growth

Cc1ccc(C(=O)Nc2nc3c(s2)CN(Cc2ccccc2)CC3)cn1
inactive: [1] 80.5% | [2] 88.8% | [3] 92.9% | [4] 88.5% | [5] 101% | [6] 97.5% | [7] 65.9% | [8] 75.4% | [9] 85.1% | [10] 87.4% | [11] 98% | [12] 36.8% | [13] 87.1% | [14] 100% | [15] 102% | [16] 91% | [17] 89.6% | [18] 103% | [19] 92.9% | [20] 79.9%

CN(Cc1ccccc1)c1nc(Cl)c(C2CC(c3ccc(F)cc3)=NN2C=O)s1 (stereo not given)
inactive: [1] 84.2% | [2] 95.9% | [3] 93.1% | [4] 107% | [5] 96.9% | [6] 89.5% | [7] 83.3% | [8] 94.6% | [9] 93.9% | [10] 99.7% | [11] 104% | [12] 77.9% | [13] 105% | [14] 97% | [15] 92.9% | [16] 91.2% | [17] 92.2% | [18] 107% | [19] 103% | [20] 92.8%

O=C(NCCCN1CCCCC1)c1ccc(-c2nc3ccc4[nH]ncc4c3c3c2CCCC3)cc1
inactive: [1] 49.3% | [2] 63.8% | [3] 51.7% | [4] 47.6% | [5] 24.9% | [6] 46.2% | [7] 42.8% | [8] 26.6% | [9] 44.3% | [10] 60.9% | [11] 51.3% | [12] 16.7% | [13] 70.8% | [14] 54.9% | [15] 28.5% | [16] 54.2% | [17] 55.3% | [18] 43.8% | [19] 97.2% | [20] 57.3%

Cc1ccc(C(=O)c2ccc(CC(=O)N=Nc3c(O)[nH]c4ccc(OC(F)(F)F)cc34)n2C)cc1
inactive: [1] 90% | [2] 91% | [3] 96.7% | [4] 93.3% | [5] 103% | [6] 116% | [7] 85.6% | [8] 86% | [9] 101% | [10] 110% | [11] 102% | [12] 92.5% | [13] 126% | [14] 92.4% | [15] 104% | [16] 93.2% | [17] 101% | [18] 102% | [19] 102% | [20] 97.6%

Oc1ccccc1C=Nc1ccc(N2CCN(c3ccccc3)CC2)cc1
inactive: [1] 93.4% | [2] 110% | [3] 98.2% | [4] 74.7% | [5] 111% | [6] 99.5% | [7] 95.7% | [8] 92.1% | [9] 94.1% | [10] 93.7% | [11] 104% | [12] 80.7% | [13] 114% | [14] 100% | [15] 97.7% | [16] 99.2% | [17] 103% | [18] 77.2% | [19] 97% | [20] 96.3%

C=C(C)[C@@H]1CC[C@]2(C(=O)N3CCN(C)CC3)CC[C@]3(C)[C@H](CC[C@@H]4[C@@]5(C)CC(CCCNC(C)=O)(CCCNC(C)=O)[C@H](OC(C)=O)C(C)(C)[C@@H]5CC[C@]43C)[C@@H]12
inactive: [1] 98.2% | [2] 99.1% | [3] 105% | [4] 103% | [5] 99.5% | [6] 98.2% | [7] 96.3% | [8] 102% | [9] 99.8% | [10] 106% | [11] 108% | [12] 81.1% | [13] 98% | [14] 108% | [15] 109% | [16] 98.9% | [17] 99.4% | [18] 101% | [19] 109% | [20] 104%

CCn1cc(C(=O)NN=C2CCCC2)c(=O)c2ccc(C)nc21
inactive: [1] 98.9% | [2] 82.9% | [3] 82.4% | [4] 93.3% | [5] 92.9% | [6] 90.6% | [7] 88.8% | [8] 90.3% | [9] 93.1% | [10] 104% | [11] 109% | [12] 93.1% | [13] 91.8% | [14] 93.3% | [15] 103% | [16] 93.4% | [17] 92.8% | [18] 96.2% | [19] 90.1% | [20] 102%
